# Source: PubChem
# Only some compounds are listed: those with a hit (about 1.4% of all), similar ones and a draw of the others.
# hERG WT inh: KCNH2 (human, wildtype) channel inhibition. Q12809. U2OS, BacMam KCNH2, thallium flux FluxOr; stronger effect = lower value. activity change, % at 1.84 µM. actives 0.37% (n = 340,000). AID 720551;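 active = maximum activity change below -70%; inconclusive = maximum activity change between -70% and -50%; inactive = maximum activity change above -50%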; also: % is scaled to controls: 0 for no effect and ±100 for the full control effect
# Target sequence (Q12809 whole entry, looked up): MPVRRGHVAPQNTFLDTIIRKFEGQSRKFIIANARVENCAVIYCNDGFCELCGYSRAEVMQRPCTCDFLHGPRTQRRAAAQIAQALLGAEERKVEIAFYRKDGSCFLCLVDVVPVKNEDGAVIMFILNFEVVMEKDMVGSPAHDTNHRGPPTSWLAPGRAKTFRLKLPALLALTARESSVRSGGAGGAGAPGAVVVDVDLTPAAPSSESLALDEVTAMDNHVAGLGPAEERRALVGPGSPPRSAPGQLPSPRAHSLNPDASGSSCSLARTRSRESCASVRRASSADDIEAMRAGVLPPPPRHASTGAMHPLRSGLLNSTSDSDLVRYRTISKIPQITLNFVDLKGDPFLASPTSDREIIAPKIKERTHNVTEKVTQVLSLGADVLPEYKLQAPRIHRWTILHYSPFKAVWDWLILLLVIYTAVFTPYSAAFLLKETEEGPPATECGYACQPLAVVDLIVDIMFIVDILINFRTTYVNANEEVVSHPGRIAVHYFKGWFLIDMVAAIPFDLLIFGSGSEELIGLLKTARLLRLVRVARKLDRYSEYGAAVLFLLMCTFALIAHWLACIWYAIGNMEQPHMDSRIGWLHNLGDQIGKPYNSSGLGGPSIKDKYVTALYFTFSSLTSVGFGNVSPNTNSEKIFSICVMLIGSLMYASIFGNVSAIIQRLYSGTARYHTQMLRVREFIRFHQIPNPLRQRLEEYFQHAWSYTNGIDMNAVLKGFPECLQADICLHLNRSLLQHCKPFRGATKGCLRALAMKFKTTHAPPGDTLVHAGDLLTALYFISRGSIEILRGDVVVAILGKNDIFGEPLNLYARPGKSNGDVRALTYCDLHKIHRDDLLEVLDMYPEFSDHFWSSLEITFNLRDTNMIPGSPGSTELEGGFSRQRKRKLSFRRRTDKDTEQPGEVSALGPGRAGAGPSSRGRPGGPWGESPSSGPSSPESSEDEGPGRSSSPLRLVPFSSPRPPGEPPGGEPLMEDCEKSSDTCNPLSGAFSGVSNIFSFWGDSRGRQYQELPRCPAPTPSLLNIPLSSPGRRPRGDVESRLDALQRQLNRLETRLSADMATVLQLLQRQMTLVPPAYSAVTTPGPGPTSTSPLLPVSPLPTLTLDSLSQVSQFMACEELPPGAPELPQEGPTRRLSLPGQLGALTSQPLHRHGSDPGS
#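 U2OS cells were transduced with wild-type KCNH2 virus (2.03 x 10^8 / mL) for 4 h at room temperature, then cultured overnight at 37 C. Thallium flux was read with FluxOr dye. Rate constants were normalized to DMSO controls.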
# PTHR1 ag: PTHR1 (human) receptor agonism. HEK293 GP2 PTHR1 cells, GloSensor cAMP luminescence, 1 h. Potency, µM (titrated, usually from 115 µM), for inactives: at the top dose activation, usual class: activators. actives 0.075% (n = 410,000). AID 743266; also: potency is read from the fitted curve at half-maximal effect; nearly all actives have a fitted effect of over 55% in size
#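 HEK-293-derived GP2 cells expressing PTHR1 and a GloSensor cAMP reporter, 3,000/well, plated overnight, given luciferin plus IBMX (each 0.5 mM as added) for 1 h at 37 °C, then compound for 1 h at 37 °C. Luminescence was read after 15 min at room temperature.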
# RXFP1 agonist: agonists of human relaxin receptor RXFP1 | Q9HBX9 | Potency, µM (series often up to 57.5 µM), for inactives: top-dose activation, most hits filed as activators | actives 0.3% (n = 370,000) | AID 2676 | HEK293T-RXFP1 cAMP TR-FRET, 30 min; response scale: percent of porcine relaxin response, buffer zero; also: potency is read from the fitted curve at half-maximal effect; % is scaled to controls: 0 for no effect and ±100 for the full control effect; nearly all actives have a fitted effect of over 60% in size
#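 cAMP rise read by TR-FRET after 30 min, 37C compound exposure (up to 58 uM) in RXFP1-transfected HEK293 cells with Ro 20174 present. EC50 from Hill-equation fits, with 29 nM porcine relaxin as 100% and buffer as basal.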
# RXFP1 antag: antagonists of human relaxin receptor RXFP1 | activity change, negative = inhibition, % at 57.5 µM | HEK293-RXFP1, relaxin-stimulated cAMP HTRF, 30 min; stronger effect = lower value | Q9HBX9 | actives 0.59% (n = 350,000);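 active = activity change of -60% or lower, but not beyond a set lower limit; inconclusive = change between -60% and -40%, or beyond the set limit; inactive = change above -40%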; also: % is scaled to controls: 0 for no effect and ±100 for the full control effect
# KCNH2 3.1 inh: inhibitors of human KCNH2 3.1 potassium channel isoform | U2OS KCNH2 3.1, thallium flux FluxOr; stronger effect = lower value | activity change, % (tested at about 1.8 µM) | actives 0.95% (n = 340,000);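 active = maximum activity change below -70%; inconclusive = maximum activity change from -70% to -50%; inactive = maximum activity change above -50%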;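 also: thallium influx rate constant from kinetic fluorescence after stimulation buffer; % is scaled to controls: 0 for no effect and ±100 for the full control effect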
#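 U2OS cells transduced with KCNH2 3.1 mutant virus (1.77 x 10^8 /mL, 4 h), plated overnight at 37 C, loaded 45 min with FluxOr dye plus Red40 quencher. Thallium flux rate constant from kinetic reads after stimulation buffer, normalised to controls.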
# Glioma ERSR ind: induces the endoplasmic reticulum stress response in human glioma cells | U87-MG GRP78 promoter luciferase reporter, 16 h | Potency, µM, inactives show at the highest dose activation, actives largely listed as activators | actives 0.02% (n = 420,000); also: potency is read from the fitted curve at half-maximal effect; series mostly up to about 76 µM; % of control where 0% means no effect; nearly all actives have a fitted effect of over 35% in size
#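 Stably transfected U87-MG human glioma cells carrying a GRP78-based luminescent sensor were seeded at 1000 cells/well, pin-dosed with compounds and incubated 16 h. Luciferase reagent was then added, and end-point luminescence was read after 10 min at room temperature.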
# An asterisk follows results filed as active; i = inactive; ? = inconclusive; . = no result given; ! = a repeat was not active; [ ] = dose if it differs, or a comment. Unless noted, calls follow the shape of the dose curve; as a rule, active = well fitted curve in the direction sought with a large enough effect; inconclusive = small, poorly fitted or top-dose-only effect, or another doubt; inactive = no such curve, though single readings can be large; an effect the other way counts as inactive or inconclusive.
SMILES,hERG WT inh,PTHR1 ag,RXFP1 agonist,RXFP1 antag,KCNH2 3.1 inh,Glioma ERSR ind
C/C=C/C(=O)Nc1cccc(C2=NOC3(C2)C[C@@H](C(N)=O)N(C(=O)c2cc([N+](=O)[O-])cc([N+](=O)[O-])c2C)C3)c1 (stereo partly specified),2.6,-21.6%,6.6%,.,-84.3*,1.3%
O=C(NCC(c1ccco1)N1CCCC1)c1cc(=O)[nH]c2ccccc12 (stereo unspecified),4.7,-26.6%,.,-1.7,-3.7,-3.5%
Cc1nnc(Sc2cc(NCCO)c([N+](=O)[O-])c3nonc23)s1,-0.1,-28.7%,19.8%,-82.1*,-12.6,-14.9%
COc1ccc(CN(C)CC(=O)Nc2ccc(SC(F)F)cc2)cc1OC,-38.3,-43.7%,-0.5%,-37.2,-97.8*,-1.6%
CCOc1cccc(CNC(=O)c2ccc(N3CCCC3)c(NC(=O)NCc3ccccc3)c2)c1,.,-37.7%,0.4%,5.8,.,-3.0%
CCC(O)(CC)C(=O)N(Nc1ccc(C)cc1)c1ccc(C)cc1,-2.4,-29.2%,2.7%,3.0,-5.2,-1.7%
O=C1CCCC(=O)N1CCCCCCN1C(=O)CCCC1=O,-1.8,-10.9%,.,1.1,11.4,0.2%
CC(C)CCN1CCN(Cc2nc3ccccc3s2)CC1CCO (stereo unspecified),3.5,i,2.3%,-9.9,-0.1,-1.5%
CC1CC(C)CN(CCCNC(=O)C2CCN(c3nnc(-n4cccc4)s3)CC2)C1 (stereo unspecified),4.6,-15.0%,-0.4%,-1.2,6.5,-1.1%
Fc1ccccc1-c1n[nH]c(=S)n1/N=C/c1c[nH]c2ccccc12,-1.6,-18.2%,0.5%,-109.2*,-0.6,-0.2%
COc1ccc(C(C)C(=O)c2ccc(O)cc2O)cc1 (stereo unspecified),.,.,.,.,.,0.1%
COc1ccc(CN2C(=O)c3cccnc3C2Nc2cc(Cl)ccc2OC)cc1 (stereo unspecified),2.7,-26.0%,1.9%,10.6,-9.3,6.8%
CC(=O)/C=N/Nc1ccccc1,-1.8,-18.4%,1.4%,-9.4,6.3,-6.0%
Cc1ccccc1C(=O)NC(CC(C)C)C(=O)NN1C(=O)c2ccccc2C1=O (stereo unspecified),-2.7,2.0%,0.2%,-7.5,2.4,-3.1%
CCN(CC(=O)Nc1ccc(NC(C)=O)cc1)CC(=O)Nc1cccc(Cl)c1,3.9,-4.2%,0.2%,-1.5,4.6,-2.9%
O=C(NC1CCCC1)c1ccccc1OCc1ccccc1,8.0,-22.8%,-1.6%,-81.8*,10.4,-4.1%
CCOC(=O)N1CCC(NC(=O)CCN2C(=O)COc3ccccc32)CC1,-253.2*,-0.7%[57.5 µM],0.5%,-12.7,-1.3,-3.3%
COc1cc(Br)cc(CN2CCN(C/C=C/c3ccccc3)CC2)c1O,-23.6,-13.7%[57.5 µM],0.6%,-4.8,-71.4*,-2.1%
CCn1c(C(=O)NC2CCC(C)CC2)cc2sccc21 (stereo unspecified),-233.3*,i,3.4%,?,-2.5,3.3%
O=C(NNS(=O)(=O)c1ccccc1)c1ccccc1-n1cccc1,0.8,i,-0.6%,9.7,5.4,10.0%
Cc1nc(NC(=S)NC(=O)c2ccco2)sc1C(=O)N(C)C,-122.5*,-3.2%,3.1%,-10.3,3.1,5.3%
O=C(N/N=C/c1ccc(O)cc1)/C(=C/c1ccccc1)CCO,-3.4,i,1.9%,9.4,-88.2*,-1.6%
C#CCOCCOCCOCCNc1nc(N2CCN(C(=O)CCCCCCCCCCNC(=O)[C@H](CCCCN)n3cc(C[C@@H](C)CC)nn3)CC2)nc(N2CCN(C(=O)CCCCCCCCCCNC(=O)[C@H](CCCCN)n3cc(C[C@@H](C)CC)nn3)CC2)n1,2.2,-32.6%,.,.,42.0,-11.9%
CCN(CC)c1ccc(S(=O)(=O)N2CCOCC2)cc1NC(=O)CSc1ccccc1,13.5,-33.6%,-1.6%,-7.4,-10.3,-2.3%
CC(C)NC(=O)c1ccc(Cn2c(SCc3ccc(F)cc3)nc3cccnc32)cc1,.,-1.6%,25.3%,9.1,.,-1.3%
SMILES,hERG WT inh,PTHR1 ag,RXFP1 agonist,RXFP1 antag,KCNH2 3.1 inh,Glioma ERSR ind
CC(C)(C)OC(=O)[C@H](Cc1ccccc1)NC(=O)c1[nH]cnc1C(=O)Nc1cccc(Cl)c1,-1.7,-20.0%,4.3%,.,-18.0,5.8%
Cc1c(C(=O)NCCSCc2ccco2)cccc1[N+](=O)[O-],-3.8,-0.4%,2.5%,-2.0,7.6,-0.4%
C#CCOCCOCCOCCNc1nc(N2CCN(C(=O)CCCCCCCCCCNC(=O)Cn3cc(C[C@@H](C)O)nn3)CC2)nc(N2CCN(C(=O)CCCCCCCCCCNC(=O)[C@H](CCCCN)n3cc(C[C@@H](C)CC)nn3)CC2)n1,-14.8,17.8µM*,0.5%,.,12.6,-12.5%
CCN1/C(=C/C=C/c2oc3ccc(-c4ccccc4)cc3[n+]2CC)Oc2ccc(-c3ccccc3)cc21,-95.9*,-33.0%,5.2%,-13.2,-160.3*,-17.2%
COC(=O)c1sccc1NC(=O)c1ccc(OC)cc1OC,-246.1*,9.1%,0.4%,1.8,-176.1*,-2.3%
CCOc1ccc(-c2nc(Cn3ccn4nc(-c5ccc(OCC)c(Cl)c5)cc4c3=O)c(C)o2)cc1,.,-19.9%,11.2%,.,.,-4.3%
Cc1cccc(OCC(=O)N/N=C/c2ccc(N(C)C)cc2)c1,1.2,-1.9%,-0.6%,-101.6*,3.4,4.6%
CC(C)N1C(=O)S/C(=C/c2ccc(Sc3nc4ccccc4[nH]3)o2)C1=O,-129.6*,-47.9%,1.0%,3.6,2.6,-0.5%
CN1CCCC(CC2Oc3ccccc3Sc3ccccc32)C1 (stereo unspecified),36.9,i,-1.5%,-81.4*,11.0,-4.7%
C=CCN1C(=O)S/C(=C/c2ccc(Sc3nc4ccccc4[nH]3)o2)C1=O,-4.8,-41.2%,0.7%,-11.2,-16.2,-4.1%
CC(C)COc1ccc(C(=O)Nc2ccc([N+](=O)[O-])cc2)cc1,6.0,-39.4%,0.8%,-7.9,-11.5,-1.8%
CSCCC(c1nnnn1C1CCCC1)N1CCN(C/C=C/c2ccccc2)CC1 (stereo unspecified),.,i,.,.,.,-2.0%
CC(=O)Nc1ccc(NC(=O)CSc2ccc3nnc(-c4cccnc4)n3n2)cc1,-15.9,i,8.91µM*,0.8,11.0,-5.1%
CCCCNC(=O)C(=O)Nc1cc2c3c(c1)CCC(=O)N3CCC2,-7.3,-3.3%,1.0%,6.9,0.5,-5.3%
COc1ccc(C(=O)NCC(=O)n2nc(C)cc2C)cc1OC,-9.3,-15.7%,0.0%,-3.9,22.0,-4.6%
FC(F)c1nnc2ccc(Cl)nn12,-1.6,i,1.9%,-9.4,6.2,-2.2%
